Measured values as given in the supplement of paper PMC10849652.
About 7,900 targets were measured; listed, in parts, are those with a hit and a random draw of the rest. About 0.6% of all pairs of compound and target were hits.

How the values were obtained:
Experiment in all cases: log2 fold change, soluble protein after heating vs DMSO (PISA); higher = thermal stabilisation; K562 cells, 10 uM, 30 min; active = over 0.2 and 3.5 SD of the protein, either way, in both replicates (recomputed)
[1] = compound: C1=CC=C(C=C1)[C@H](COC2=CC3=C(C=C2)NC(=O)N3)NC(=O)C4=CC=CN(C4=O)CC5=CC(=C(C=C5)F)F
Summary of the method: (§1)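 Soluble protein was defined as the supernatant after 21,000xg for 90 min. It came from K562 cells at 2×10^6 cells/mL given 10 μM compound for 30 min, heated in aliquots for 3 min across 48°C-58°C, pooled, and extracted in PBS with 0.5% NP-40 at 4°C, and was quantified by TMTpro 16plex LC-MS/MS with equalised channel sums. Thermal stability against control samples, from duplicates, is reported as log2 fold change.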

[2] = compound: CC1=C(SC2=C1C(=N[C@H](C3=NN=C(N32)C)CC(=O)N)C4=CC=C(C=C4)Cl)C
Summary of the method: as §1

[3] = compound: CC1=C2C(=CC=C1)N=C(N(C2=O)C3=CC=CC=C3C)CN4C=NC5=C(N=CN=C54)N
Summary of the method: as §1

[4] = compound: Cc1sc2c(c1C)C(c1ccc(Cl)cc1)=N[C@@H](CC(=O)OC(C)(C)C)c1nnc(C)n1-2
Summary of the method: as §1

[5] = compound: c1ccc([C@@H]2C[C@H]2NC2CCNCC2)cc1
Summary of the method: as §1

Measured: log2 fold change

POMP (UniProt Q9Y244)
inactive: [1] -0.101 | [2] -0.077 | [3] -0.069 | [4] -0.018 | [5] -0.009

PIGH (UniProt Q14442)
UniProt Q14442, sequence (Q14442 whole entry, looked up): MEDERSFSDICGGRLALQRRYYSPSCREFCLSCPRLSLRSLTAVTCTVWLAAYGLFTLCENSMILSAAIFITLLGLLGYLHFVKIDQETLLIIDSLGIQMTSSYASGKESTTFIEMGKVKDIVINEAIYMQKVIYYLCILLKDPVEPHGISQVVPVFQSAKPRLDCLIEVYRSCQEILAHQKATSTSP
inactive: [1] 0.044 | [2] 0.064 | [3] 0.144 | [4] -0.046 | [5] -0.024

PRUNE1 (UniProt Q86TP1)
UniProt Q86TP1, sequence (Q86TP1 whole entry, looked up): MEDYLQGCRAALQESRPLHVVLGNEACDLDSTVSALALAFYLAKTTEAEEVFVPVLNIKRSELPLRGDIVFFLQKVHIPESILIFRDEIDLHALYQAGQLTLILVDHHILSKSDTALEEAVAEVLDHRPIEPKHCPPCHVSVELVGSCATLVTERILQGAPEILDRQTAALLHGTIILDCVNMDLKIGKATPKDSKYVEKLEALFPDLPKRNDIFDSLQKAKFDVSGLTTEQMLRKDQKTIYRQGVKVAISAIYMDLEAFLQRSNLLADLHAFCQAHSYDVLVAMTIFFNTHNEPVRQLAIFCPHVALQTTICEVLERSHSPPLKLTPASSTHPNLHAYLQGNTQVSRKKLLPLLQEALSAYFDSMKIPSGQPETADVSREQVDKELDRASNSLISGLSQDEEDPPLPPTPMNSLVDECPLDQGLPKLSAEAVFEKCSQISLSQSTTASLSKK
inactive: [1] -0.025 | [2] -0.002 | [3] 0.023 | [4] 0 | [5] -0.007

PPP6R1 (UniProt Q9UPN7)
inactive: [1] -0.011 | [2] 0.002 | [3] 0.108 | [4] 0.005 | [5] 0.001

PRKAR1A (UniProt P10644)
UniProt P10644, sequence (P10644 whole entry, looked up): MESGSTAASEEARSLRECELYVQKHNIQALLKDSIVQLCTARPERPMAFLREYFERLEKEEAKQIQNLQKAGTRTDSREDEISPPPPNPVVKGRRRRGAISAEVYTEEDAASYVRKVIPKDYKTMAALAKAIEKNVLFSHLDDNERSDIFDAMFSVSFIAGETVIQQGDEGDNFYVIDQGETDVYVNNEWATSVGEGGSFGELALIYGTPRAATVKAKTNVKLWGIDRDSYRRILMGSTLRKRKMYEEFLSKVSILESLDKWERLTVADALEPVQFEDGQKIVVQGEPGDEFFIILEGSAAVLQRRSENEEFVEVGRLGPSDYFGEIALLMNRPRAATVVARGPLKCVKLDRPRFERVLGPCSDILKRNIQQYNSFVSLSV
inactive: [1] 0.213 | [2] -0.019 | [3] 0.119 | [4] 0.041 | [5] -0.008

PRPSAP2 (UniProt O60256)
inactive: [1] 0.009 | [2] -0.026 | [3] -0.027 | [4] -0.012 | [5] 0

PRKCQ (UniProt Q04759)
UniProt Q04759, sequence (Q04759 whole entry, looked up): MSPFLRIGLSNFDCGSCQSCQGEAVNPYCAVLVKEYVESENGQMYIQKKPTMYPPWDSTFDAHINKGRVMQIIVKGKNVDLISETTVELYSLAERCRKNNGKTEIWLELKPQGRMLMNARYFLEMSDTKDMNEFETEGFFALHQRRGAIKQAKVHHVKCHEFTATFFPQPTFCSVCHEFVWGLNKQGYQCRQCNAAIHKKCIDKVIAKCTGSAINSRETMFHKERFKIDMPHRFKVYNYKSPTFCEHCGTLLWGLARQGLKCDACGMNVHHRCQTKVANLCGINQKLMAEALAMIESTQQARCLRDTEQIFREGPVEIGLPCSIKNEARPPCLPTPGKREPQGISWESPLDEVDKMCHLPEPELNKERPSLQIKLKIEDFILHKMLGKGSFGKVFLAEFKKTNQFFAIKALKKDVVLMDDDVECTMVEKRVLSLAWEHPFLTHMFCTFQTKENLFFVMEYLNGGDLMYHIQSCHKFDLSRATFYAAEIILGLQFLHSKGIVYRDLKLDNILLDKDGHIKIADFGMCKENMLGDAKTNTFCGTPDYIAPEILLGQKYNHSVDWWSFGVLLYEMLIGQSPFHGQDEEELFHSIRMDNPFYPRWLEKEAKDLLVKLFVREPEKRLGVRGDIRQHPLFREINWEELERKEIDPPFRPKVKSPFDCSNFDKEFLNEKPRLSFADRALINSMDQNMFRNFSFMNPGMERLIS
inactive: [1] -0.064 | [2] 0.069 | [3] 0.104 | [4] 0.033 | [5] 0

PIK3CD (UniProt O00329)
UniProt O00329, sequence (O00329 whole entry, looked up): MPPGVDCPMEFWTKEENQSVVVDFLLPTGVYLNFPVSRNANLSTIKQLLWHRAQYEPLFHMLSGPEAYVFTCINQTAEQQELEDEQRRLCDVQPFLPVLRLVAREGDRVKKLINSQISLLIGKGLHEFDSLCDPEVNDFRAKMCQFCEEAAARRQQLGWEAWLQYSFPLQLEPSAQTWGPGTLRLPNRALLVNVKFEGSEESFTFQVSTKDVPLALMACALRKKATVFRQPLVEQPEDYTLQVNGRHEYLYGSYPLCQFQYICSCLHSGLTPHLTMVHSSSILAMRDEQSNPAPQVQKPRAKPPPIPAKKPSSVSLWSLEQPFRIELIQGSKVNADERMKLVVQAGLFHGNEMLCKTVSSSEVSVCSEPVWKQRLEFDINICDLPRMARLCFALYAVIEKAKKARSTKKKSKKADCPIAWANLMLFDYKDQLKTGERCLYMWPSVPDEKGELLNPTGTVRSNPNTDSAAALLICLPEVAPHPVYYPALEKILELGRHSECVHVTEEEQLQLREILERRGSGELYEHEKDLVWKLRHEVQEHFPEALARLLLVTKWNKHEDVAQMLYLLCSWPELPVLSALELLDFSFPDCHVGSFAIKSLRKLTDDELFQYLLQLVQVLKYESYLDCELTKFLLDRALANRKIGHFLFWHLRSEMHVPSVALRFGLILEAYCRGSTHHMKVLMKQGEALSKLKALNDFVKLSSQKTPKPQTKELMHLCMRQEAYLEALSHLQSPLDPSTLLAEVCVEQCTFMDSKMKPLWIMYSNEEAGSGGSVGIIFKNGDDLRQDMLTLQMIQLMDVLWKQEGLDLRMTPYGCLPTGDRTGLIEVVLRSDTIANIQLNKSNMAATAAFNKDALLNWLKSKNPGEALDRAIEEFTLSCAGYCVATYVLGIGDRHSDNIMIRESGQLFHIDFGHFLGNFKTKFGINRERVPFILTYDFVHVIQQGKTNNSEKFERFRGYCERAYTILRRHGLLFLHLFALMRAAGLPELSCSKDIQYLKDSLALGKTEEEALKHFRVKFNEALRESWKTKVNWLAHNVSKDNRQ
inactive: [1] -0.166 | [2] -0.126 | [4] -0.086 | [5] 0.018
active: [3] 0.424

PDLIM7 (UniProt Q9NR12)
inactive: [1] -0.04 | [2] 0.044 | [3] 0.092 | [4] -0.023 | [5] -0.011

POLR2D (UniProt O15514)
inactive: [1] 0.003 | [2] 0.134 | [3] -0.006 | [4] 0.17 | [5] 0.045

PSMB6 (UniProt P28072)
UniProt P28072, sequence (P28072 whole entry, looked up): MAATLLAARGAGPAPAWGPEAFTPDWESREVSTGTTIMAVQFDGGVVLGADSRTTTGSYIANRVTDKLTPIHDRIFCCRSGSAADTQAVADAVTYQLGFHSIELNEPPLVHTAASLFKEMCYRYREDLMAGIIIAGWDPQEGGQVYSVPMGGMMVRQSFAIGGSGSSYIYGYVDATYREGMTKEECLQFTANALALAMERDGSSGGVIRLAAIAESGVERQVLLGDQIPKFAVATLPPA
inactive: [1] 0.023 | [2] -0.057 | [3] -0.015 | [4] 0.019 | [5] 0.081

PRMT3 (UniProt O60678)
inactive: [1] -0.1 | [2] 0.077 | [3] 0.024 | [4] -0.013 | [5] 0.001

PRPF38A (UniProt Q8NAV1)
inactive: [1] 0.014 | [2] -0.011 | [3] 0.024 | [4] 0.007 | [5] 0.015

PPP4R3B (UniProt Q5MIZ7)
UniProt Q5MIZ7, sequence (Q5MIZ7 whole entry, looked up): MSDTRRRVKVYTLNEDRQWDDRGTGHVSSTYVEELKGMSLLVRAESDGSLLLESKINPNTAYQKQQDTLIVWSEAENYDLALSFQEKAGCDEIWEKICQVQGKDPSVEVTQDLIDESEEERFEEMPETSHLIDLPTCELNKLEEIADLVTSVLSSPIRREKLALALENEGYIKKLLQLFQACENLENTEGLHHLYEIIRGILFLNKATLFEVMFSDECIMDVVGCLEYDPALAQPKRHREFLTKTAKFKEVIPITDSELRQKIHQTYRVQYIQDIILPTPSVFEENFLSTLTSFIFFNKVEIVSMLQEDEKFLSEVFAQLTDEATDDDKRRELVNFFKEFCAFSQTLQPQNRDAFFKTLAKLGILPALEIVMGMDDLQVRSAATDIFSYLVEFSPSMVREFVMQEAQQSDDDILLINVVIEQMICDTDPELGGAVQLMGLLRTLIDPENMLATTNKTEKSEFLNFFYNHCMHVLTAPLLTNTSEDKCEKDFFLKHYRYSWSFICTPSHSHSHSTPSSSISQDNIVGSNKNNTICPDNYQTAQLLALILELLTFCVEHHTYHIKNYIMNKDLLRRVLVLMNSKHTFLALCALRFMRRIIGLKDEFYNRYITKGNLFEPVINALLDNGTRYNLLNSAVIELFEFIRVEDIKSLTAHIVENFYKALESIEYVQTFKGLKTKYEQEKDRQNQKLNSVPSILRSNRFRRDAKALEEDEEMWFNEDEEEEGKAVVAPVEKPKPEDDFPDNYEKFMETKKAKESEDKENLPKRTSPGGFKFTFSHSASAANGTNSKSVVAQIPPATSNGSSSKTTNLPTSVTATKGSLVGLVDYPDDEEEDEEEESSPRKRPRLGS
inactive: [1] -0.014 | [2] 0.069 | [3] 0.134 | [4] 0.003 | [5] -0.005

PSMC3 (UniProt P17980)
inactive: [1] 0.014 | [2] -0.083 | [3] -0.058 | [4] 0 | [5] 0

PEF1 (UniProt Q9UBV8)
inactive: [1] 0.01 | [2] 0.185 | [3] 0.047 | [4] -0.178 | [5] -0.014

PURA (UniProt Q00577)
UniProt Q00577, sequence (Q00577 whole entry, looked up): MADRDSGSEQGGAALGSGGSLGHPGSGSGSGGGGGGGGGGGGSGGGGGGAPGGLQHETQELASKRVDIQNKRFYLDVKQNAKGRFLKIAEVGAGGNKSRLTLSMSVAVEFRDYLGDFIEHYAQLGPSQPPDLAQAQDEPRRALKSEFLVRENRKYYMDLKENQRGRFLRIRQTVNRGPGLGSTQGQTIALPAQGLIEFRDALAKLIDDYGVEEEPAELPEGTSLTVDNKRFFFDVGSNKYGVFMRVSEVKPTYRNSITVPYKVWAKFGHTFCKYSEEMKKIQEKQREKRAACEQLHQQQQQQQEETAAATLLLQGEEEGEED
inactive: [1] 0.116 | [2] -0.403 | [3] -0.092 | [4] 0.298 | [5] 0.043

PDE6D (UniProt O43924)
inactive: [1] -0.053 | [2] 0.238 | [3] -0.004 | [4] -0.13 | [5] 0.017

PIR (UniProt O00625)
inactive: [1] 0.016 | [2] 0.064 | [3] 0.027 | [4] -0.029 | [5] 0.002

PSMD3 (UniProt O43242)
UniProt O43242, sequence (O43242 whole entry, looked up): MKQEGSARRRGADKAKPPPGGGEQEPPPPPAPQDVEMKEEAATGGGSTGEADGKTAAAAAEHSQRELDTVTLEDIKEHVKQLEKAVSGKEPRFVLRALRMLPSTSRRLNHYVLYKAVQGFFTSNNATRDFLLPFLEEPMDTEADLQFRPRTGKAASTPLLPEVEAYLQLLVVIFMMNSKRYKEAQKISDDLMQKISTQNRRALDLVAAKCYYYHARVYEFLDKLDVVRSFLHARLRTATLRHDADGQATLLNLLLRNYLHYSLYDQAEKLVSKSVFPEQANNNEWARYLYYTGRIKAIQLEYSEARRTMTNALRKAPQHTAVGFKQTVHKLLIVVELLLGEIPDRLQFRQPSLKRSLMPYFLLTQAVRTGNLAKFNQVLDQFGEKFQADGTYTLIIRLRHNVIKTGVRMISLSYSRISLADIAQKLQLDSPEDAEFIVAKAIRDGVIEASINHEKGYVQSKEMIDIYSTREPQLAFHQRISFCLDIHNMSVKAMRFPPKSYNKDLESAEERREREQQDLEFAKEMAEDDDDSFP
inactive: [1] 0.028 | [2] -0.055 | [3] -0.006 | [4] -0.023 | [5] -0.011

PSMC6 (UniProt P62333)
inactive: [1] 0.04 | [2] -0.087 | [3] -0.037 | [4] 0.017 | [5] 0.006

PI4K2A (UniProt Q9BTU6)
inactive: [1] 0.015 | [2] 0.043 | [3] 0.064 | [4] -0.004 | [5] 0.013

PTPA (UniProt A6PVN8)
inactive: [1] 0.011 | [2] 0.011 | [3] 0.001 | [4] -0.015 | [5] 0.148

POLR2B (UniProt P30876)
inactive: [1] -0.028 | [2] 0.105 | [3] 0.047 | [4] 0.159 | [5] -0.053

PPIL1 (UniProt Q9Y3C6)
UniProt Q9Y3C6, sequence (Q9Y3C6 whole entry, looked up): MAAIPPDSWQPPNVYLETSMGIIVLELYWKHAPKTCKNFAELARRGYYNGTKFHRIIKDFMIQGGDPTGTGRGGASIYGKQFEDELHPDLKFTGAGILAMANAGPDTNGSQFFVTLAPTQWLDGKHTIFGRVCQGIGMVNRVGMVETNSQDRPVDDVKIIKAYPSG
inactive: [1] -0.046 | [2] 0.012 | [3] 0.021 | [4] 0.032 | [5] -0.052
